Screening data from PubChem BioAssay.
VDR inhibitor: Inhibitors of the vitamin D receptor (VDR): qHTS; AID 504847, 2011; VDR-SRC2-3 peptide fluorescence polarization, 2 h; 0.93% of 400,000 active; Potency, µM, for the others: max response, negative = inhibition, hits mostly inhibitors
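Signal is fluorescence polarization, reporting how far test compounds block the interaction of VDR with the SRC2-3 coregulator peptide after a 2 h room-temperature incubation.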
PLK1 PBD inh: qHTS for Inhibitors of PLK1-PDB (polo-like kinase 1 - polo-box domain): Primary Screen; Potency, µM, for inactives: max response, negative = inhibition, hits mostly inhibitors; Serine/threonine-protein kinase PLK1 (Homo sapiens), P53350; AID 720504, 2013; 2.8% of 360,000 active; Plk1 PBD binding of FITC phosphopeptide, fluorescence polarization; also: series mostly up to about 57 µM; nearly all actives have a fitted effect of over 65% in size
KAT2A inh: qHTS Assay for Inhibitors of GCN5L2 | Histone acetyltransferase KAT2A (Homo sapiens), Q92830 | GCN5L2 HAT assay, ThioGlo1 CoA-SH fluorescence | Potency, µM (highest dose often 58.9 µM), inactives show top-dose activity change, negative = inhibition, hits mostly inhibitors | 0.21% of 390,000 active
Target sequence (Q92830 whole entry, looked up): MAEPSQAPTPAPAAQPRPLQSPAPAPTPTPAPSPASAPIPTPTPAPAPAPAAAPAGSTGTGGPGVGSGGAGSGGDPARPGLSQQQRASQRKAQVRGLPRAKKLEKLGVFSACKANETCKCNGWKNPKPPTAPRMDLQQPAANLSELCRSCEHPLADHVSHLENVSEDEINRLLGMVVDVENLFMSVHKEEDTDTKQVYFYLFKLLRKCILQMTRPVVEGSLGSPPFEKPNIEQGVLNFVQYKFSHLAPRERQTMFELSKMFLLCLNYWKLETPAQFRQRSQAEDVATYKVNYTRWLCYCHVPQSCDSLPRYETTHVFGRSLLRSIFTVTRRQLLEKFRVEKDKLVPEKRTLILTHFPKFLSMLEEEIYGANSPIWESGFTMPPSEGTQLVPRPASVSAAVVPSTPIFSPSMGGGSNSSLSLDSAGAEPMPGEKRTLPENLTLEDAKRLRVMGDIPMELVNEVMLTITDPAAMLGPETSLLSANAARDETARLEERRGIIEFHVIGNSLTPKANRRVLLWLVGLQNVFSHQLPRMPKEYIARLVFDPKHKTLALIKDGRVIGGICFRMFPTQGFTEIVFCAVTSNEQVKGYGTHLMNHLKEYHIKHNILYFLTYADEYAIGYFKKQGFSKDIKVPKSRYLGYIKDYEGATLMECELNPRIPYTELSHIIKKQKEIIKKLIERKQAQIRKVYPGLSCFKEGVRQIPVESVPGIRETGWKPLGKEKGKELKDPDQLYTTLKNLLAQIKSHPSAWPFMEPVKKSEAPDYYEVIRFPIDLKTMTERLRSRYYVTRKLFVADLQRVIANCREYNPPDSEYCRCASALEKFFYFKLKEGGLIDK
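Titration-based screen in which CoA formation is detected via maleimide probe ThioGlo1 (50uM) turning fluorescent on thiol reaction; substrates H3(1-25) 75uM and acetyl-CoA 70uM, GCN5L2 20nM, 20 min incubation at room temperature.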
DT40 TDP1 no CPT: qHTS for Inhibitors of human tyrosyl-DNA phosphodiesterase 1 (TDP1): qHTS in cells in absence of CPT. DT40 Tdp1-/- hTDP1 cells, no CPT, ATP luminescence, 48 h. Potency, µM (series often up to 46.2 µM), inactives show top-dose activity change, negative = growth inhibition, hits mostly inhibitors. 15% of 420,000 active. AID 686978, 2013; also: nearly all actives have a fitted effect of over 55% in size
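Seeded 400 DT40-hTDP1 cells/well (vehicle DMSO, no 20 nM CPT); pinned compounds; ≥48 hr at 37 °C; CellTiter-Glo luminescence as viability measure.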
TDP1 inh: qHTS Assay for Inhibitors of Tyrosyl-DNA Phosphodiesterase (TDP1); recombinant TDP1, AlphaScreen DNA substrate cleavage; Potency, µM (highest dose often 130 µM), inactives show at the top dose activity change, negative = inhibition, usual class: inhibitors; 0.28% of 350,000 active; also: nearly all actives have a fitted effect of over 40% in size
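Here, a 5' biotin and 3' phosphotyrosine-FITC DNA oligonucleotide reports Tdp1 activity: intact substrate bridges AlphaScreen beads, while cleavage leaves a 3' phosphate and drops signal. All incubations at room temperature.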
TDP1 cell CPT: qHTS for Inhibitors of human tyrosyl-DNA phosphodiesterase 1 (TDP1): qHTS in cells in presence of CPT; 12% of 420,000 active; Potency, µM (doses to about 46.2 µM), without a hit: at the highest dose activity change, negative = growth inhibition, actives largely listed as inhibitors; chicken DT40 Tdp1-/-;hTDP1 cells + 20 nM CPT, ATP luminescence, 48 h; AID 686979, 2013; also: nearly all actives have a fitted effect of over 55% in size
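Cell growth measured by CellTiter-Glo luminescence after a minimum 48 h, 37 C compound exposure with 20 nM CPT in Tdp1-knockout DT40 cells stably expressing hTDP1, seeded 400/well; qHTS titration format.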
TbPYK inh: qHTS of Trypanosoma Brucei Inhibitors: Confirmatory Assay for Cherry-picked Compounds | recombinant TbPYK, Kinase-Glo ATP luminescence | AID 720569, 2013 | shares compounds with PLK1 PBD inh | 67% of 890 active | Potency, µM (doses to about 76.9 µM), without a hit: at the highest dose activity change, negative = inhibition, usual class: inhibitors; also: nearly all actives have a fitted effect of over 70% in size
TbPYK ADP-Glo: qHTS of Trypanosoma Brucei Inhibitors: Orthogonal Assay for Cherry-picked Compounds; shares compounds with PLK1 PBD inh; recombinant TbPYK, ADP-Glo luminescence, 60 min; Potency, µM (doses to about 76.9 µM), without a hit: top-dose activity change, negative = inhibition, hits mostly inhibitors; 62% of 890 active; also: nearly all actives have a fitted effect of over 75% in size
* marks the source's active call; other numbers are inactive results; ? = inconclusive; nt = not tested or not shown; [ ] = dose if it differs, or a comment. Hits are enriched below; roughly 18% of the tested compounds scored in any of these assays. Calls follow the shape of the dose curve; as a rule, active = well fitted curve in the direction sought with a large enough effect; inconclusive = small, poorly fitted or top-dose-only effect, or another doubt; inactive = no such curve, though single readings can be large; an effect the other way counts as inactive or inconclusive. % is scaled to controls: 0 for no effect and ±100 for the full control effect; potency is read from the fitted curve at half-maximal effect.

SMILES	VDR inhibitor	PLK1 PBD inh	KAT2A inh	DT40 TDP1 no CPT	TDP1 inh	TDP1 cell CPT	TbPYK inh	TbPYK ADP-Glo
CCCS(=O)(=O)c1nc(S(=O)(=O)c2ccc(C)cc2)c(N2CCC3(CC2)OCCO3)s1	-6%	-19%	-5%	-4%	1%	-26%	nt	nt
Cc1ccc(CNC(=O)CSc2nc3ccsc3c(=O)n2Cc2ccccn2)cc1	-5%	5%	3%	-14%	-1%	-1%	nt	nt
N#CCc1nc(-c2cc3ccccc3oc2=O)cs1	-14%	-18%	-13%	?	-2%	?	nt	nt
CCOC(=O)C1=C(c2ccccc2)N=c2s/c(=C\c3ccco3)c(=O)n2C1c1cccs1 (stereo unspecified)	9%	-3%	?	?	nt	?	nt	nt
COc1ccc(CCNC(=O)/C=C/c2ccco2)cc1	89µM*	0%	?	?	nt	16µM*	?	?
O=C(CSc1nnc(-c2ccco2)c(-c2ccco2)n1)c1ccccc1	?	17µM*	1%	?	3%	?	14µM*	20µM*
O=C(O)c1ccc(NS(=O)(=O)c2ccc3c(c2)C2C=CCC2C(c2ccccc2F)N3)cc1 (stereo unspecified)	?	?	?	-6%	nt	7%	?	?
COc1ccc2c(c1)c(CC(=O)Nc1cccc(F)c1C)c(C)n2C(=O)c1ccc(Cl)cc1	-8%	nt	-1%	2%	3%	5%	nt	nt
O=C(NCCc1csc(-c2ccccc2)n1)c1c(F)cccc1Cl	0%	2%	-5%	?	-2%	2%	nt	nt
CC(=O)c1ccc(NC(=O)CSc2nnc(-c3ccco3)c(-c3ccco3)n2)cc1	22µM*	13µM*	?	-26%	-3%	?	28µM*	32µM*
COc1ccccc1N1CCN(C(CNC(=O)C(=O)NCCN(C)C)c2cccnc2)CC1 (stereo unspecified)	6%	nt	-4%	-19%	-6%	-11%	nt	nt
Oc1ccc2c(c1)OCC1(O)Cc3cc(O)c(O)cc3C21 (stereo unspecified)	79µM*	?	-9%	6.5µM*	-10%[56.1 µM]	6.5µM*	2.2µM*	3.2µM*
COC(=O)c1cc2oc3ccccc3c2n1Cc1ccccc1Cl	-7%	nt	-6%	-6%	4%	20%	nt	nt
O=[N+]([O-])c1ccc(COc2ccccc2CN2CCCCC2)cc1	7%	-13%	nt	?	nt	?	nt	nt
O=C(NCCCNC(=O)c1cccs1)c1cccs1	?	2.7µM*	-1%	9.2µM*	2%	8.2µM*	-5%	-9%
CCN(CC)C(=S)Sc1c(-c2ccccc2)c2cc(Cl)ccc2[nH]c1=O	?	?	-5%	?	6%	2.3µM*	?	14µM*
Fc1ccc(N=c2ssnc2Cl)c(F)c1	35µM*	1.7µM*	7.9µM*	9.2µM*	-6%	7.3µM*	28µM*	32µM*
CC(C)(C)OC(=O)N1CCC2(CC1)Oc1ccc(Cl)cc1C(=O)C21CC(c2ccc(Cl)cc2)=NO1 (stereo unspecified)	-19%	-13%	nt	?	nt	?	nt	nt
Cc1sc2ccccc2[n+]1CC(=O)O	22µM*	?	5%	-7%	-2%	-9%	3.5µM*	13µM*
COC(=O)c1c(NC(=O)COc2ccc(C)cc2Br)sc2c1CCCC2	-4%	nt	3%	?	nt	-17%	nt	nt
COc1ccc(NC(=O)C2CCN(S(=O)(=O)c3c(C)noc3/C=C/c3cccs3)CC2)cc1	-11%	nt	-3%	?	7%	-27%	nt	nt
COCCNC(=O)C(=O)NCC(c1cccnc1)N1CCN(c2ccccc2F)CC1 (stereo unspecified)	8%	nt	2%	-29%	0%	-20%	nt	nt
O=C1OC(c2ccc3ccccc3c2O)(c2ccc3ccccc3c2O)c2ccccc21	?	4.7µM*	nt	5.2µM*	nt	5.8µM*	13µM*	13µM*
CCCCn1c(N)c(N(CCC(C)C)C(=O)CCCc2nc3ccccc3s2)c(=O)[nH]c1=O	5%	-10%	-3%	3%	1%[56.1 µM]	0%	nt	nt
Cc1onc(-c2ccccc2Cl)c1C(=O)N1CCCc2ccccc21	-12%	-6%	-2%	?	3%	?	7.9µM*	8.9µM*
SMILES	VDR inhibitor	PLK1 PBD inh	KAT2A inh	DT40 TDP1 no CPT	TDP1 inh	TDP1 cell CPT	TbPYK inh	TbPYK ADP-Glo
CC(=O)NS(=O)(=O)c1ccc(NC(=O)/C=C/c2ccc(C)o2)cc1	-17%	21µM*	-5%	5%	nt	16%	5µM*	7.9µM*
O=C(Nc1ccccc1)c1nnsc1S(=O)c1ccc(Cl)cc1 (stereo unspecified)	?	0.47µM*	-14%	0.82µM*	5%	0.58µM*	16µM*	14µM*
CCc1ccc(NC(=O)NCC2CCN(c3ccc(OC)cc3)C2)cc1 (stereo unspecified)	2%	-10%	2%	-23%	2%	9.2µM*	?	-29%
O=C1c2sc3nc4ccccc4n3c2C(=O)N1c1ccccc1Cl	-4%	12µM*	-25%	7.3µM*	12%	2.6µM*	6.3µM*	16µM*
COc1cc2c(cc1OC)C(=O)C(Br)CC2 (stereo unspecified)	nt	0.95µM*	nt	4.6µM*	nt	3.7µM*	10µM*	5.6µM*
C=C(C)CSC1=C(C#N)C(c2ccccc2Cl)CC(=O)N1 (stereo unspecified)	?	13µM*	-1%	?	7%	-10%	5µM*	8.9µM*
Nc1ncnc2c1nc(N1CCCCC1)n2[C@@H]1O[C@@H]2COP(=O)(O)O[C@H]2[C@H]1O	18%	nt	-10%	nt	7%	nt	nt	nt
CCc1cccc(-n2c(=O)c3cccnc3n2CC(=O)Nc2ccc(F)c(C)c2)c1	9%	nt	9%	?	5%	?	nt	nt
